Test results: PubChem BioAssay (EPA / NIEHS)
Results filed as inconclusive are left out. Calls of active or inactive are those of the source. Rule for the calls: active = hit-call score of the fitted dose curve at least 0.9, where 1 is the maximum; inconclusive = response in the unintended direction; inactive = score below 0.9.

How the values were obtained:
[1] = target: Estrogen receptor (Homo sapiens) (UniProt P03372); assay: ATG_hERa_XSP1: Attagene TRANS-FACTORIAL Multi-Species (XSP1) HepG2 Assay for human Estrogen Receptor (ESR1) (AID 2283780)
How it was run: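 Reporter transcripts from multiplexed GAL4-UAS units driven by NR-Gal4 chimeras in transiently transfected HepG2 were measured by RT-PCR with capillary electrophoresis 24 h post-dose, with 3 nM 6-alpha-fluorotestosterone present; gain-of-signal relative to DMSO.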

[2] = system: turtle Estrogen Receptor (ESR1), gene 101933533; assay: ATG_trERa_XSP1: Attagene TRANS-FACTORIAL Multi-Species (XSP1) HepG2 Assay for turtle Estrogen Receptor (ESR1) (AID 2283781)
How it was run: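 Transactivation measured 24 h post-dose as reporter mRNA (RT-PCR, fluorescent capillary electrophoresis) from an NR-Gal4 turtle ER construct in HepG2. Medium included 3 nM 6-alpha-fluorotestosterone; increase over DMSO fitted.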

[3] = system: turtle Androgen Receptor (AR), gene 101947425; assay: ATG_trAR_XSP1: Attagene TRANS-FACTORIAL Multi-Species (XSP1) HepG2 Assay for turtle Androgen Receptor (AR) (AID 2283786)
How it was run: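 Partial androgen stimulation is provided by 3 nM 6-alpha-fluorotestosterone in a multi-species trans-factorial panel expressing a turtle AR–GAL4 fusion in HepG2. After 24 h, reporter mRNA is measured by RT-PCR and capillary electrophoresis and fitted upward against DMSO.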

[4] = target: Estrogen receptor beta (Homo sapiens) (UniProt Q92731); assay: ATG_hERb_XSP1: Attagene TRANS-FACTORIAL Multi-Species (XSP1) HepG2 Assay for human Estrogen Receptor (ESR2) (AID 2283788)
How it was run: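 HepG2 cells transiently transfected with multiplexed GAL4-UAS reporter units carrying chimeric human ERβ-Gal4; 24 h compound exposure with 3 nM 6-alpha-fluorotestosterone present. Reporter mRNA quantified by RT-PCR, FAM labelling and capillary electrophoresis; gain-of-signal fitted versus DMSO.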

[5] = target: GAL4 Transcription Factor (Internal Marker), GAL4 (gene 855828) (UniProt P04386); assay: ATG_GAL4_XSP1: Attagene TRANS-FACTORIAL Multi-Species (XSP1) HepG2 Assay for GAL4 Transcription Factor (Internal Marker) (AID 2283789)
How it was run: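 This background-control endpoint measures GAL4-driven reporter mRNA via RT-PCR and capillary electrophoresis of labelled fragments. Transiently transfected HepG2 cells were treated 24 h, with 3 nM 6-alpha-fluorotestosterone included, and gain-of-signal was fitted against DMSO.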

[6] = STM_H9_NormalizedViability: Cytotoxicity Assessment at 120 hours in the Stemina devTOX quickPredict H9 human embryonic stem cell (hESC)-based Assay (AID 2283784)
How it was run: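 Viability endpoint: background-corrected CellTiter-Fluor RFU expressed relative to the 0.1% DMSO mean on each plate. Undifferentiated H9 cells were treated with daily re-dosing and media change, and loss of signal was fitted.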

[7] = ATG_M_06_XSP1: Attagene TRANS-FACTORIAL Multi-Species (XSP1) HepG2 Assay for M06 Transcription Factor (Internal Marker) (AID 2283790)
How it was run: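 This background-control readout tracks M06 reporter mRNA, measured by RT-PCR and capillary electrophoresis. HepG2 cells transiently carrying the GAL4-UAS reporter panel were dosed for 24 h with 3 nM 6-alpha-fluorotestosterone added for partial AR stimulation; increases were scored relative to DMSO.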

[8] = ACEA_ER_AUC_viability: ACEA Biosciences xCELLigence Real-Time Cell Analysis on Estrogen Receptor Agonism for Viability (AID 2283782);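 note: hit means loss of impedance signal meaning reduced cell growth or viability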
How it was run: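 Viability endpoint: reduced impedance area under the curve relative to DMSO, recorded by real-time electrode sensing over ~80 h of continuous exposure. Duplicate plates of T47D in hormone-depleted medium; eight concentrations, 1:4 dilutions, 100 uM maximum.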

AR (gene 367) [9] = target: AR (gene 367) (UniProt P10275); assay: ACEA_AR_agonist_80hr: ACEA Biosciences xCELLigence Real-Time Cell Analysis on Androgen Receptor Agonism for Proliferation (AID 2283783);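 note: hits increase impedance growth signal above DMSO baseline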
How it was run: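 Eight concentrations, 1:4 serial dilution from a 100 uM final top, in biological duplicate. Impedance-based real-time growth of 22Rv1 cells after overnight baseline, recorded hourly and read at 80 hours. Controls: testosterone, MG132, assay media.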

AR (gene 367) [10] = target: AR (gene 367) (UniProt P10275); assay: ACEA_AR_antagonist_80hr: ACEA Biosciences xCELLigence Real-Time Cell Analysis on Androgen Receptor Antagonism for Proliferation (AID 2283787);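 note: 22Rv1 human prostate cancer cells with growth followed by electrical impedance; hits lower the impedance growth signal relative to DMSO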
How it was run: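 Impedance-based real-time growth of 22Rv1 prostate cells, read 80 h after dosing. Eight concentrations, 1:4 series, top 100 uM final (0.5% DMSO), n = 2; signal decrease scored against DMSO.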

GAL4 Transcription Factor (Internal Marker), GAL4 (gene 855828), sequence (P04386 whole entry, looked up, the tested form may be a part): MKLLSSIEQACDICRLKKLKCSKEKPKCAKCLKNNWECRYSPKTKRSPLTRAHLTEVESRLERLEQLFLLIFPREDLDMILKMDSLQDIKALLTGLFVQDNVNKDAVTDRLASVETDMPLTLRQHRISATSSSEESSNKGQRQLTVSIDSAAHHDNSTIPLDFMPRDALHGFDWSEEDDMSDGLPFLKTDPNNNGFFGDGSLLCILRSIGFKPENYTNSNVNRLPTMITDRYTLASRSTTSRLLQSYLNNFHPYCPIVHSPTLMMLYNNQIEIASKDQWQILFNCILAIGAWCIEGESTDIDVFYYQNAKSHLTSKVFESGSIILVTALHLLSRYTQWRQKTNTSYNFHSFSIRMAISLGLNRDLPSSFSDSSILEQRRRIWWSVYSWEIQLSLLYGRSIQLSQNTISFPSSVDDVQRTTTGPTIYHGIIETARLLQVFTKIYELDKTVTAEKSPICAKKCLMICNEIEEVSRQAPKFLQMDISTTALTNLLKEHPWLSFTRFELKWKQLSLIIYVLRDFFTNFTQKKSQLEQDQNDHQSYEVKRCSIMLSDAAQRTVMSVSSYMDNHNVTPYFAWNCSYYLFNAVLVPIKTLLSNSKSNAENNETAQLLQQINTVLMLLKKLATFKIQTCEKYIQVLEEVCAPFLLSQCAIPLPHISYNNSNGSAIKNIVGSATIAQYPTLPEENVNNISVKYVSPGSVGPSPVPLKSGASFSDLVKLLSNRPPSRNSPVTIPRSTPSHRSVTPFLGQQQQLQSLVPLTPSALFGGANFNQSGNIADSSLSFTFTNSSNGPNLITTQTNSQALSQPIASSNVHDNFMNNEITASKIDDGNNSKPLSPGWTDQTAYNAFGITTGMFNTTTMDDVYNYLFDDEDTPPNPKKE
Estrogen receptor beta (Homo sapiens), sequence (Q92731 whole entry, looked up, the tested form may be a part): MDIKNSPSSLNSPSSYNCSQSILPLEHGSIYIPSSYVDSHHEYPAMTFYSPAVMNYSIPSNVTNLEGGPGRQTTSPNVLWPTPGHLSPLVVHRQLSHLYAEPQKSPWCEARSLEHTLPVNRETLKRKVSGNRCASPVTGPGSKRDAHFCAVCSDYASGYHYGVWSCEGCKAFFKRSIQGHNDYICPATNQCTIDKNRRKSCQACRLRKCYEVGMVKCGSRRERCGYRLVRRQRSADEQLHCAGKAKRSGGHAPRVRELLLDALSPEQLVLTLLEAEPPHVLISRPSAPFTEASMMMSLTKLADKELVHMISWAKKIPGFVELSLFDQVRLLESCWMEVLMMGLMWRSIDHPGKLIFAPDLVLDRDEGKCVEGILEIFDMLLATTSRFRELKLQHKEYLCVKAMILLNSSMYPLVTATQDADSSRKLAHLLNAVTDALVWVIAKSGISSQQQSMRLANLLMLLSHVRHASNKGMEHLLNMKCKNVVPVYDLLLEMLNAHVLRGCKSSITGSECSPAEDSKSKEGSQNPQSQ
Estrogen receptor (Homo sapiens), sequence (P03372 whole entry, looked up, the tested form may be a part): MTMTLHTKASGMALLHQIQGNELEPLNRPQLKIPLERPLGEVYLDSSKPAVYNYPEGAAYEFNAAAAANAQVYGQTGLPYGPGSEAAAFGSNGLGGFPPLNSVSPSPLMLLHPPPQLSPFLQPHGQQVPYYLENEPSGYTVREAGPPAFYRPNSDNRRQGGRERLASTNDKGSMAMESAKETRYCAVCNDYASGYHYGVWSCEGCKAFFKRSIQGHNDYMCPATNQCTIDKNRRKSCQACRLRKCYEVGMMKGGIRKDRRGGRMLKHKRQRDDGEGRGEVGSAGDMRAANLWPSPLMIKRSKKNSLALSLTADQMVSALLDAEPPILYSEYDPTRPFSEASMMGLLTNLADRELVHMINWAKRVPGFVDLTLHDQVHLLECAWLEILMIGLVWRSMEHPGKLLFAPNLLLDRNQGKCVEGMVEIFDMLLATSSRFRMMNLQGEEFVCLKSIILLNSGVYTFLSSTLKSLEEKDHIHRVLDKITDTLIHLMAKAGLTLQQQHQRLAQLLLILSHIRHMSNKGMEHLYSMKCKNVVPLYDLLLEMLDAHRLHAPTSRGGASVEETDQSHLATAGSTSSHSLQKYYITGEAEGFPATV
AR (gene 367), sequence (P10275 whole entry, looked up): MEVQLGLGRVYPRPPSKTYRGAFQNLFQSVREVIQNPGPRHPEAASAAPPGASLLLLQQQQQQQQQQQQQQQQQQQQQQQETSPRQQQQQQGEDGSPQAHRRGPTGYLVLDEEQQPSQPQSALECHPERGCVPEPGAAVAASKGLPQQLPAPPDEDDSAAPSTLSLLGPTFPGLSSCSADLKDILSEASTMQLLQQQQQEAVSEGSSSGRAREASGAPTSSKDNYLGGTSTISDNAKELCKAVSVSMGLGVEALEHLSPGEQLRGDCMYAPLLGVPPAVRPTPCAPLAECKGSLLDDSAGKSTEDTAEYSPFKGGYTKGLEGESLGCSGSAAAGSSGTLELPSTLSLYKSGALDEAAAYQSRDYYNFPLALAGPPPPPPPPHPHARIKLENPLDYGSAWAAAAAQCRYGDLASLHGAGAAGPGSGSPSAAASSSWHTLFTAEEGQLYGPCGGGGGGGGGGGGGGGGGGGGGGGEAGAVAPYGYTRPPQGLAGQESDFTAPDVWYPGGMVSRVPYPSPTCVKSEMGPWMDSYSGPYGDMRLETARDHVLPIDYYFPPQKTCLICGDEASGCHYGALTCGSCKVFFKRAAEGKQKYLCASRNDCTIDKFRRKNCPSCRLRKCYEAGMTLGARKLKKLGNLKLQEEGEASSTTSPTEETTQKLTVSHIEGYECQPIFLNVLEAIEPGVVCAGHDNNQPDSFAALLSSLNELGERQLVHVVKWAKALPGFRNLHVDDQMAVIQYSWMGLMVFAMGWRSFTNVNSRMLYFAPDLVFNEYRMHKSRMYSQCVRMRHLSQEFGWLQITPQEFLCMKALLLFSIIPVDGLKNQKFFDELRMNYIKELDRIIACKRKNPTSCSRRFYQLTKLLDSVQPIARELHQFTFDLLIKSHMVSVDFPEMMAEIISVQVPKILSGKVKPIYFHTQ

With `CC1(C)C(C=C(Cl)Cl)C1C(=O)OC(C#N)c1cccc(Oc2ccccc2)c1` (stereo not given) the AC50 [1] was 1.45 µM (active), the outcome [2] was “inactive” and the outcome [3] was “inactive”. For the same compound, the AC50 [4] was 66.8 µM (active) and the outcome [5] was “inactive”.

With `CCN(CC)C(=O)C(C)Oc1cccc2ccccc12` (stereo not given) the outcome [1] was “inactive”, the AC50 [2] was 5.99 µM (active) and the outcome [6] was “inactive”. For the same compound, the AC50 [4] was 100 µM (active) and the outcome [7] was “inactive”.

For `OC(c1ccc(Cl)cc1)(c1ccc(Cl)cc1)C(Cl)(Cl)Cl`, the AC50 [8] was 26.4 µM (active).

For `CCCC(=NOCC)C1=C(O)CC(CC(C)SCC)CC1=O` (stereo not given), the outcome [8] was “inactive”.

In the case of `Cc1ccc(N=CN(C)C=Nc2ccc(C)cc2C)c(C)c1`, the AC50 [8] is reported as 50 µM (active).

With `CCN(CC)c1nc(C)cc(OP(=S)(OC)OC)n1` the outcome [8] was “inactive”.

For `CC(C)NC(=O)N1CC(=O)N(c2cc(Cl)cc(Cl)c2)C1=O`, the AC50 [1] was 10.3 µM (active), the AC50 [2] was 41.4 µM (active) and the outcome [8] was “inactive”. The outcome [5] was “inactive”.

In the case of `CC1(C)CCC(=Cc2ccc(Cl)cc2)C1(O)Cn1cncn1` (stereo not given), the AC50 [1] is reported as 3.95 µM (active), the AC50 [2] is reported as 5.79 µM (active) and the outcome (AR (gene 367) [9]) is reported as “inactive”. The outcome [6] was “inactive”, the AC50 (AR (gene 367) [10]) was 13.1 µM (active) and the AC50 [4] was 46.6 µM (active). For the same compound, the outcome [7] was “inactive”.

In the case of `COP(=S)(OC)Oc1ccc([N+](=O)[O-])c(C)c1`, the AC50 [1] is reported as 36.7 µM (active), the AC50 [2] is reported as 50.1 µM (active) and the outcome [8] is reported as “inactive”. For the same compound, the AC50 [4] was 64 µM (active), the outcome [5] was “inactive” and the outcome [7] was “inactive”.

In the case of `Cn1c(-c2ccccc2)cc(-c2ccccc2)[n+]1C`, the AC50 [6] is reported as 31.1 µM (active).

With `COC(=O)N(C(=O)N1CO[C@@]2(C(=O)OC)Cc3cc(Cl)ccc3C2=N1)c1ccc(OC(F)(F)F)cc1` the AC50 [8] was 69.2 µM (active) and the AC50 (AR (gene 367) [10]) was 40 µM (active).

For `CCNC(=O)NC(=O)C(C#N)=NOC`, the outcome [8] was “inactive” and the outcome [6] was “inactive”.

For `CC(C)Nc1nc(Cl)nc(NC(C)C)n1`, the outcome [8] was “inactive” and the outcome [6] was “inactive”.

For `CO/N=C(/C1=NOCCO1)c1ccccc1Oc1ncnc(Oc2ccccc2Cl)c1F`, the AC50 [8] was 91.8 µM (active) and the AC50 [6] was 35.2 µM (active).
